The results in this text go back to ChEMBL document CHEMBL3988442, “University of Dundee, Small-Polar-MMV Screening Library” (2021).

In test [1] the target is T1, Aspartate--tRNA(Asp/Asn) ligase (Mycobacterium tuberculosis (strain ATCC 25618 / H37Rv)) (UniProt P9WFW3). Also: in the data most compounds retested in dose-response had high values.
T1 sequence (whole entry): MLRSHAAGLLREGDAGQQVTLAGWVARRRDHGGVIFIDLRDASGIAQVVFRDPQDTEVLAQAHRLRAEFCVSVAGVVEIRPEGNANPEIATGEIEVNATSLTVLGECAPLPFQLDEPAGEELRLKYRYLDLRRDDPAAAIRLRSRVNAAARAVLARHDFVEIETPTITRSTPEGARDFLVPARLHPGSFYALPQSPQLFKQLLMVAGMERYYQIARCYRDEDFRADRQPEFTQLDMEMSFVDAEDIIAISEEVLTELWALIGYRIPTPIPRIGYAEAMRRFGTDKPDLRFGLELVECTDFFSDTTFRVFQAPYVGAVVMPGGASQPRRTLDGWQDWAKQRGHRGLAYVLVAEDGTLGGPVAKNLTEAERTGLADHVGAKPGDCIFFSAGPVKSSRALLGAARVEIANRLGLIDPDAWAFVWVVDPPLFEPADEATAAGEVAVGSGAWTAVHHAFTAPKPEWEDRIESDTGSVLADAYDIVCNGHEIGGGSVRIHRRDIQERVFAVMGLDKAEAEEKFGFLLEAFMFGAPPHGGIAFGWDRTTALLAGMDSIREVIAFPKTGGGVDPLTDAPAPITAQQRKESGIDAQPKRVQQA
Briefly: Assay for Asp RNA synthetase-1 from Mycobacterium tuberculosis. Format: functional. Set-up: scale not given: direction of the effect not stated beside the values. The note with it: 30 µM.

The target of test [2] is Shiga toxin 2 (Escherichia coli O157:H7) (UniProt P09385+P09386). Briefly: E. coli 0.157:H7 Shiga Toxin SOP - stx2 screening assay. Also noted: scale not given: direction of the effect not stated beside the values. In kind it is functional. The note with it: 30 µM.

Take `O=C(NCc1cc[nH]n1)NCC(c1ccco1)N1CCCC1` (centres undefined): the Percent Effect in test [1] was 0.607%; in test [2] it was 4.49%.
For `COc1cccc(CN(C)C(=O)CSc2ccc3c(c2)OCCO3)c1`, in that order: 0.12% and 7.23%.
For `O=C(C1CCOCC1)N1C[C@@H]2C[C@@H](c3nc(C4CC4)cs3)O[C@@H]2C1`, in that order: 2.07% and 17.3%.
For `CCOC(=O)NC(CNC(=O)c1ncccn1)CC(C)C` (centres undefined), in that order: 6.25% and 4.71%.
`COc1c(C2CCCN2CC(=O)Nc2nc(C)cs2)c(C)nn1C` (centres undefined): the Percent Effect in test [1] was -3%; in test [2] it was -14.6%.
For `Cc1cc2c(=O)n3c(nc2s1)CCN(Cc1cnn(C)c1C)CC3`, in that order: -4.72% and 8.81%.
For `Cc1nccc([C@H]2C[C@@H]3CCN(S(=O)(=O)N(C)C)C[C@H]3O2)n1`, in that order: 1.71% and 6.66%.
In the case of `Cc1noc(C)c1CCC(=O)N1CCCN(Cc2cscn2)CC1`, the Percent Effect in test [1] is -0.789%; in test [2], 27.4%.
Turning to `CC(C)c1noc(C(C)N2CCN(CCO)CC2)n1` (centres undefined), the results for the Percent Effect in test [1] and in test [2] were 13% and 16.1%, respectively.
Take `COc1ccc(C2=CCN(C(=O)CN(C)Cc3ccoc3)CC2)cc1`: the Percent Effect was -8.11% in test [1] and -67.5% in test [2].
For `CCCc1cc(CNC(=O)C2CCOc3ccccc3C2)on1` (centres undefined), in that order: 2.59% and 17.5%.
For `COc1ccc2c(c1)CC(NC(=O)NCc1cccs1)CO2` (centres undefined), in that order: -4.82% and -8.88%.
As to `Cc1nn(CC(=O)N2CCN(c3ccncc3)CC2)c(C)c1Cl`, the Percent Effect in test [1] is 0.15%; in test [2], -36.1%.
For `Cc1noc(C)c1CNCC1CCCN1c1cccnn1` (centres undefined), in that order: 1.53% and 5.13%.
For `O=C(CCn1ccccc1=O)Nc1ccc(I)cc1`, in that order: 8.05% and -26.1%.
For `COc1c(CNC2CCOc3ccccc32)c(C(C)C)nn1C` (centres undefined), in that order: 0.728% and 2.37%.
On to `CN(C)Cc1nnc(C2CCN(C(=O)CCc3cccs3)CC2)n1C`, for which the Percent Effect is -0.948% in test [1] and -11.1% in test [2].
